Assay in all cases: protein-binding microarray (PBM); PBM: ~300 nM protein, 6 mM HEPES pH 7.8, 80 mM KCl, 0.5 mM EDTA, 0.5 mM EGTA, 6% glycerol, 35 ng/ul poly-dIdC, 1% milk, 1 h, room temperature; Ap Aiptasia and Nv Nematostella (sea anemones) / Co Capsaspora / Aq Amphimedon (sponge) / Dm Drosophila / Hu human; RHD is the Rel homology domain; high values mean tight binding
Common to all, as to conditions: dsDNA, one strand shown

One experiment addresses T1, GST-Ap-NF-kB RHD (Exaiptasia pallida (Aiptasia), UniProt A0A913YAJ5 2-422).
T1 sequence: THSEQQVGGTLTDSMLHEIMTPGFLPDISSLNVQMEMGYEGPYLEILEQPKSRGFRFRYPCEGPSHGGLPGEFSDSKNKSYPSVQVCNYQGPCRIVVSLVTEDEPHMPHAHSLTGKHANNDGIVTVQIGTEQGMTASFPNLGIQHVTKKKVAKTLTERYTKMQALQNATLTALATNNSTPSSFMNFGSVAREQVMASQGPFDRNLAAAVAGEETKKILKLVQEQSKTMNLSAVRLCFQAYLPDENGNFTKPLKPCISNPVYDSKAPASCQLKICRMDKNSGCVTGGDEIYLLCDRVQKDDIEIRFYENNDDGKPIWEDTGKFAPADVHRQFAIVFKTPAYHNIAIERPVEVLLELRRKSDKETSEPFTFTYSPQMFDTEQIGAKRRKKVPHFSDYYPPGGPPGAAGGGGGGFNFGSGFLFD

Experiment [1] addresses T2, GST-Nv-NF-kB (Cys allele) (Nematostella vectensis, UniProt E5G601 2-411).
T2 sequence: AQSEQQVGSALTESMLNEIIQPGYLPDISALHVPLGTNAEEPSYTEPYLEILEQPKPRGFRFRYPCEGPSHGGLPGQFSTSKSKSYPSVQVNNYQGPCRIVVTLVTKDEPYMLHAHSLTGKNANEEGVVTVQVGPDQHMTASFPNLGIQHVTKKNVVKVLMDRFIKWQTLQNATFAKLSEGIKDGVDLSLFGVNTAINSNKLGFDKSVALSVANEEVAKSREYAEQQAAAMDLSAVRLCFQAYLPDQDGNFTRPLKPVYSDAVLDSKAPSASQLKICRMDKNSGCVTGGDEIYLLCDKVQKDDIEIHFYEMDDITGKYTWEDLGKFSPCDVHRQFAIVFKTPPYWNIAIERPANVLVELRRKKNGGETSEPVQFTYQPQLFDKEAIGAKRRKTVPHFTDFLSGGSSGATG

In the next experiment the target is T3, GST-Co-NF-kB (Capsaspora owczarzaki, UniProt F1ARL5 200-546).
T3 sequence: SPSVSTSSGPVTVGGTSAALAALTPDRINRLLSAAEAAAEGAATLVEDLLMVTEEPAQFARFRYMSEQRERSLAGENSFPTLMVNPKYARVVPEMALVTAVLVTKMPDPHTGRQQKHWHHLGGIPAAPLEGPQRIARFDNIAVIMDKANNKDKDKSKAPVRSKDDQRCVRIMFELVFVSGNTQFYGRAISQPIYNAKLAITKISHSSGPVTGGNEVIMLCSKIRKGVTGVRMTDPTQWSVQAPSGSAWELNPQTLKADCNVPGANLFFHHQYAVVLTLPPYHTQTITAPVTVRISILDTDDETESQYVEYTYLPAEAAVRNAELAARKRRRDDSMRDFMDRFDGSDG

Another experiment deals with T4, GST-Aq-NF-kB (Amphimedon queenslandica, UniProt A9Y5G7 2-389).
T4 sequence: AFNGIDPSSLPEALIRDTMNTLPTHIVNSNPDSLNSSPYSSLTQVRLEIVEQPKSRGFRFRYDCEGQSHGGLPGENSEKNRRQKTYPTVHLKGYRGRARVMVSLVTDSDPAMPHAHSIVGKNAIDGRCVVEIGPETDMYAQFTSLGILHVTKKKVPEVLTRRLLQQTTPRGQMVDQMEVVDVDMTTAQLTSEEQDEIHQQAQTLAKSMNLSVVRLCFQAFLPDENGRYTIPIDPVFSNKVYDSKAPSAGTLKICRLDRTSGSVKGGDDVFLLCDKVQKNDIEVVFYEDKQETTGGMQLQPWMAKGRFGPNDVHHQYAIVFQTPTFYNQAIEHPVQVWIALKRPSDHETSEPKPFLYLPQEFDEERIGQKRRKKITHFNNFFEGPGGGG

The target of experiment [2] is T5, GST-Nv-NF-kB (Ser allele) (Nematostella vectensis, UniProt A7UNT2 2-411).
T5 sequence: T2 sequence with Q21R, C66S, S207N, E215Q, V217A, E225K, A268E, D399E

In another experiment the target is T6, GST-Dm-Relish (Drosophila melanogaster, UniProt Q94527 99-473).
T6 sequence: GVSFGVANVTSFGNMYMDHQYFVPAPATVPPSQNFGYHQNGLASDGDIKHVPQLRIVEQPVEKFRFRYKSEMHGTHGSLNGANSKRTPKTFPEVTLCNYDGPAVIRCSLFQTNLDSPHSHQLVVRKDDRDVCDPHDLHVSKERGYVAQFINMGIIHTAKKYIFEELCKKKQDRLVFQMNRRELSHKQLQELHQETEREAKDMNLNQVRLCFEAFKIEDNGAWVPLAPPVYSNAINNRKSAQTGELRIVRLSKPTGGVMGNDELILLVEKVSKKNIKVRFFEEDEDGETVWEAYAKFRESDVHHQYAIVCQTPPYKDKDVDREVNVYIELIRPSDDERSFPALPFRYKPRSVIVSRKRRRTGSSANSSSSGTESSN

Residue numbers refer to the chain shown, from its start.

“CCGATTAACATCAGGAGTCTCCCTGATGTTAATCGGGTCTTGATTCGCTTGACGCTGCTG”: the binding signal is 1.69 z-score in the experiment with GST-Ap-NF-kB RHD, 2.44 z-score in experiment [1], 2.17 z-score with GST-Co-NF-kB and 5.28 z-score with GST-Aq-NF-kB.

As to “CCGATTAACATCAAGGGAAAAATTGATGTTAATCGGGTCTTGATTCGCTTGACGCTGCTG”, the binding signal in the experiment with GST-Ap-NF-kB RHD came to 3.76 z-score; in experiment [1] it was 6.35 z-score; in experiment [2], 7 z-score; in the experiment with GST-Co-NF-kB, 5.22 z-score; with GST-Dm-Relish, 1.89 z-score; with GST-Aq-NF-kB, 5.11 z-score.

On to “CCGATTAACATCACAATTTTCCCTGATGTTAATCGGGTCTTGATTCGCTTGACGCTGCTG”, for which the binding signal in the experiment with GST-Ap-NF-kB RHD was 4.54 z-score; in experiment [1], 6.45 z-score; in experiment [2], 7.95 z-score; with GST-Co-NF-kB it was 5.61 z-score; in the experiment with GST-Dm-Relish, 2.17 z-score; with GST-Aq-NF-kB it was 5.58 z-score.

In the case of “CCGATTAACATCAAAAAACTACCTGATGTTAATCGGGTCTTGATTCGCTTGACGCTGCTG”, the binding signal amounted to 2.29 z-score in the experiment with GST-Ap-NF-kB RHD; 3 z-score in experiment [1]; 7.62 z-score in experiment [2]; 6.2 z-score with GST-Dm-Relish; 3.57 z-score with GST-Aq-NF-kB.

For the sequence “CCGATTAACATCACGGTAATCCCTGATGTTAATCGGGTCTTGATTCGCTTGACGCTGCTG”, the binding signal with GST-Ap-NF-kB RHD stood at 4.31 z-score; in experiment [1], 1.91 z-score; in experiment [2] it was 1.84 z-score; in the experiment with GST-Dm-Relish it was 5.6 z-score; in the experiment with GST-Aq-NF-kB, 4.77 z-score.

On to “CCGATTAACATCAACCAATCCCCTGATGTTAATCGGGTCTTGATTCGCTTGACGCTGCTG”, for which the binding signal in the experiment with GST-Ap-NF-kB RHD was 5.19 z-score; in experiment [1] it was 5.28 z-score; in experiment [2], 6.6 z-score; with GST-Co-NF-kB, 2.16 z-score; with GST-Dm-Relish, 2.29 z-score; in the experiment with GST-Aq-NF-kB, 3.86 z-score.

Regarding “CCGATTAACATCACCAGTTTCCCTGATGTTAATCGGGTCTTGATTCGCTTGACGCTGCTG”, the binding signal with GST-Ap-NF-kB RHD was 2.66 z-score; in experiment [1], 3.06 z-score; in the experiment with GST-Co-NF-kB, 3.09 z-score; with GST-Aq-NF-kB, 2.6 z-score.

For the sequence “CCGATTAACATCATGTTGGGAAATGATGTTAATCGGGTCTTGATTCGCTTGACGCTGCTG”, the binding signal in the experiment with GST-Ap-NF-kB RHD came out at 1.02 z-score; in experiment [1], 2.29 z-score; with GST-Co-NF-kB, 2.51 z-score; with GST-Aq-NF-kB, 1.2 z-score.

In the case of “CCGATTAACATCACTATTTTCCCTGATGTTAATCGGGTCTTGATTCGCTTGACGCTGCTG”, the binding signal with GST-Ap-NF-kB RHD came to 3.72 z-score; in experiment [1] it was 4.96 z-score; in experiment [2], 6.91 z-score; in the experiment with GST-Co-NF-kB, 5.27 z-score; with GST-Dm-Relish, 1.52 z-score; in the experiment with GST-Aq-NF-kB it was 3.51 z-score.

“CCGATTAACATCAGGAAAGTACCTGATGTTAATCGGGTCTTGATTCGCTTGACGCTGCTG”: the binding signal in the experiment with GST-Ap-NF-kB RHD amounted to 3.4 z-score; in experiment [1], 5.99 z-score; in experiment [2], 8.2 z-score; with GST-Dm-Relish, 8.08 z-score; with GST-Aq-NF-kB, 6.27 z-score.

For “CCGATTAACATCAGGGGAAGAAATGATGTTAATCGGGTCTTGATTCGCTTGACGCTGCTG”, the binding signal in the experiment with GST-Ap-NF-kB RHD is 4.46 z-score; in experiment [1] it was 5.99 z-score; in experiment [2], 6.85 z-score; with GST-Co-NF-kB, 8.71 z-score; with GST-Dm-Relish it was 6.53 z-score; with GST-Aq-NF-kB, 4.68 z-score.

On to “CCGATTAACATCAGGTAATTACCTGATGTTAATCGGGTCTTGATTCGCTTGACGCTGCTG”, for which the binding signal with GST-Ap-NF-kB RHD amounted to 2.06 z-score; in experiment [1], 4.18 z-score; in experiment [2] it was 5.28 z-score; with GST-Dm-Relish it was 5.43 z-score; with GST-Aq-NF-kB, 5.11 z-score.

Consider “CCGATTAACATCAGCTCCCCCCCTGATGTTAATCGGGTCTTGATTCGCTTGACGCTGCTG”, for which the binding signal is 5.26 z-score in the experiment with GST-Ap-NF-kB RHD, 3.87 z-score in experiment [1], 5.77 z-score in the experiment with GST-Co-NF-kB and 3.99 z-score with GST-Aq-NF-kB.

As to “CCGATTAACATCATACAAGGGAGTGATGTTAATCGGGTCTTGATTCGCTTGACGCTGCTG”, the binding signal with GST-Ap-NF-kB RHD stood at 1.02 z-score; in experiment [1], 1.41 z-score; with GST-Co-NF-kB, 1.46 z-score; with GST-Aq-NF-kB it was 2.84 z-score.

In the case of “CCGATTAACATCAGGGAAGGACCTGATGTTAATCGGGTCTTGATTCGCTTGACGCTGCTG”, the binding signal with GST-Ap-NF-kB RHD was found to be 1.78 z-score; in experiment [1], 2.28 z-score; in experiment [2] it was 1.09 z-score; with GST-Dm-Relish, 4.44 z-score; with GST-Aq-NF-kB it was 3.91 z-score.

For the sequence “CCGATTAACATCAGAGTTTTCCCTGATGTTAATCGGGTCTTGATTCGCTTGACGCTGCTG”, the binding signal with GST-Ap-NF-kB RHD was found to be 3.96 z-score; in experiment [1], 5.58 z-score; in experiment [2], 6.71 z-score; in the experiment with GST-Co-NF-kB, 4.75 z-score; with GST-Dm-Relish it was 1.89 z-score; in the experiment with GST-Aq-NF-kB it was 4.65 z-score.

With “CCGATTAACATCACCTCTTTCCCTGATGTTAATCGGGTCTTGATTCGCTTGACGCTGCTG”, the binding signal in the experiment with GST-Ap-NF-kB RHD amounted to 2.58 z-score; in experiment [1], 2.64 z-score; with GST-Co-NF-kB, 3.61 z-score; with GST-Aq-NF-kB it was 2.52 z-score.

“CCGATTAACATCAGGGAAAAAAATGATGTTAATCGGGTCTTGATTCGCTTGACGCTGCTG”: the binding signal with GST-Ap-NF-kB RHD is 3.48 z-score; in experiment [1], 5.81 z-score; in experiment [2], 7.5 z-score; with GST-Co-NF-kB, 5.71 z-score; in the experiment with GST-Dm-Relish, 2.19 z-score; in the experiment with GST-Aq-NF-kB, 4.63 z-score.

“CCGATTAACATCAGGGAAACTACTGATGTTAATCGGGTCTTGATTCGCTTGACGCTGCTG”: the binding signal with GST-Ap-NF-kB RHD came out at 3.54 z-score; in experiment [1], 4.2 z-score; in experiment [2], 4.47 z-score; with GST-Co-NF-kB, 3.89 z-score; with GST-Dm-Relish, 5.85 z-score; in the experiment with GST-Aq-NF-kB it was 5.64 z-score.

These data come from paper PMC5700166.
